Test results reported in PubChem BioAssay AID651702 (NMMLSC, 2012).
Hit rate of the full screen: of about 360,000 compounds, about 2,400 (0.67%) were called active.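 How the source made its calls: active means inhibition above about 55% (limit read from the data); inconclusive means no clear call, values can overlap the other calls; inactive means the rest.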 The list comes from a sample in which actives are over-represented; it also holds similar structures and randomly drawn compounds.

assay: LAMP-1 surface exposure blockers, TALL-104 cells – cell-based, flow cytometry, MLPCN library, primary screen (AID 651702); settings: TALL-104 LAMP-1 surface exposure, at 10 µM, active compounds read high, cells stimulated with thapsigargin and PMA

Q: With `Brc1cc(Br)c(Oc2cc(Br)c(Br)cc2Br)cc1Br` as the molecule, how does the inhibition read?
A: The inhibition was 0.4% (inactive).

Q: With `OC(COc1ccc(CN2CCSCC2)cc1)CN1CCCCC1` (stereo unspecified) as the molecule, how does the inhibition read?
A: Its inhibition is 19.9% (inactive).

Q: With `Cn1c(SCc2nc3ccccc3s2)nnc1-c1ccc2c(c1)OCO2` as the molecule, how does the inhibition read?
A: Its inhibition is -6.5% (inactive).

Q: For `Cc1ccc(S(=O)(=O)NC(C(=O)N2CCOCCOCCOCCOCC2)c2ccccc2)cc1` (stereo unspecified), which inhibition is on record?
A: The inhibition was -7% (inactive).

Q: Which inhibition does the source give for `CC(CCc1ccccc1)NC(=O)COC(=O)c1ccc(F)cc1` (stereo unspecified) here?
A: The inhibition was 6% (inactive).

Q: For `Cc1cc(C)n(CC(O)CN(c2ccccc2)S(=O)(=O)c2ccc3ccccc3c2)n1` (stereo unspecified), which inhibition is on record?
A: The inhibition was -1% (inactive).

Q: For `COc1ccccc1CN1CCN(C(c2ccccc2)c2ccccc2)CC1`, which inhibition is on record?
A: Its inhibition is 69.5% (active).

Q: For `CCOc1cc(CN2CCCC(CO)(Cc3ccc(F)cc3F)C2)ccc1OC` (stereo unspecified), which inhibition is on record?
A: The inhibition was 11.4% (inactive).

Q: For `Cc1nn(CC(=O)NCCc2ccccc2)c(=O)c2cc3occc3n12`, which inhibition is on record?
A: The inhibition was -1.6% (inactive).

Q: For `COC(=O)c1ccc(COC(=O)c2cnc(Cl)c(Cl)c2)cc1`, which inhibition is on record?
A: Its inhibition is -4.5% (inactive).

Q: Which inhibition does the source give for `Cc1c(Cl)cccc1NC(=O)CCC(=O)N/N=C/c1ccco1` here?
A: Its inhibition is 4.7% (inactive).

Q: For `CSc1nc2sc3c(c2c(=O)[nH]1)CCc1ccccc1-3`, which inhibition is on record?
A: Its inhibition is -6.9% (inactive).

Q: For `CCN(CC(=O)Nc1ccccc1C(=O)NC1CC1)Cc1cccs1`, which inhibition is on record?
A: Its inhibition is -0.1% (inactive).

Q: With `CCOc1ccc(C(C)=O)cc1COC(=O)CNC(=O)c1cccs1` as the molecule, how does the inhibition read?
A: The inhibition was -4.6% (inactive).

Q: Which inhibition does the source give for `Cc1cc(F)ccc1NC(=O)C(C)n1c2ccccc2c2nc(=O)cc(C)n21` (stereo unspecified) here?
A: The inhibition was 0.1% (inactive).

Q: For `CCc1cccc(C)c1NC(=S)N(CCCN1CCN(C)CC1)Cc1cccs1`, which inhibition is on record?
A: Its inhibition is -1.6% (inactive).

Q: With `Cc1noc(C)c1COC(=O)Cn1c(C)nc2ccccc21` as the molecule, how does the inhibition read?
A: The inhibition was -0.2% (inactive).

Q: For `COc1ccc(C)cc1Nc1n[n+](-c2ccccc2)c(-c2cccc(Cl)c2Cl)s1`, which inhibition is on record?
A: Its inhibition is 93.6% (active).

Q: With `O=C(CS(=O)(=O)c1cn(Cc2ccc(Cl)cc2)c2ccccc12)N1CCOCC1` as the molecule, how does the inhibition read?
A: The inhibition was -1.9% (inactive).

Q: Which inhibition does the source give for `O=C(CCCN1CCc2[nH]c3ccc(F)cc3c2C1)c1ccc(F)cc1` here?
A: The inhibition was 38.3% (inactive).

Q: For `CCN(CC)CCCC(C)n1c2nc(=O)[nH]c(=O)c-2nc2cc(Cl)ccc21` (stereo unspecified), which inhibition is on record?
A: The inhibition was -0.7% (inactive).

Q: Which inhibition does the source give for `COc1ccc(F)cc1C(=O)COC(=O)c1n[nH]c(=O)c2ccccc12` here?
A: The inhibition was 3.6% (inactive).

Q: With `COc1ccc(-c2cc(C(=O)N(C)Cc3ccccc3)c3ccccc3n2)cc1` as the molecule, how does the inhibition read?
A: Its inhibition is 74.5% (active).

Q: For `COc1c(C)cc(C(=O)C2CCCN(S(=O)(=O)c3c(C)noc3C)C2)cc1C` (stereo unspecified), which inhibition is on record?
A: The inhibition was -1.1% (inactive).

Q: With `Cc1nc(C(=O)Nc2ccc(Cl)cc2)sc1C1(C)CC(c2ccccc2)=NO1` (stereo unspecified) as the molecule, how does the inhibition read?
A: The inhibition was 1.2% (inactive).

Q: For `CC1CN(C2CCN(C(=O)COc3ccccc3)CC2)CC(C)O1` (stereo unspecified), which inhibition is on record?
A: Its inhibition is -2.5% (inactive).

Q: For `O=S(=O)(Nc1ccc2ccccc2c1)N1CCCCC1`, which inhibition is on record?
A: The inhibition was -2.7% (inactive).

Q: With `CN(c1ccccc1)S(=O)(=O)c1ccc(C(=O)NCc2cccnc2)cc1` as the molecule, how does the inhibition read?
A: Its inhibition is -0.5% (inactive).

Q: Which inhibition does the source give for `Cc1cc(SCC(=O)c2ccccc2)nc(SCC(=O)c2ccccc2)n1` here?
A: Its inhibition is 78.5% (active).

Q: With `COc1ccc(/C=C/c2nnc(NC(=O)C(C)C)s2)cc1` as the molecule, how does the inhibition read?
A: Its inhibition is 2% (inactive).

Q: Which inhibition does the source give for `OC(CNCC1CCCO1)Cn1c2ccc(Br)cc2c2cc(Br)ccc21` (stereo unspecified) here?
A: Its inhibition is 41.3% (inactive).

Q: With `Cc1cccc(Nc2nnc(SCC(=O)c3c(N)n(C4CC4)c(=O)[nH]c3=O)s2)c1C` as the molecule, how does the inhibition read?
A: The inhibition was 0.1% (inactive).

Q: Which inhibition does the source give for `Cc1ccccc1CN1C[C@@H]2C[C@@H](c3ccc4nsnc4c3)N3CCC[C@@]23C1=O` here?
A: Its inhibition is -2.3% (inactive).

Q: With `CC(C)Cn1c(N)c(C(=O)NCc2cccs2)c2nc3ccccc3nc21` as the molecule, how does the inhibition read?
A: The inhibition was 59.6% (active).

Q: For `O=S(=O)(NC1CC1)c1ccc(F)c(F)c1`, which inhibition is on record?
A: The inhibition was -10.9% (inactive).

Q: Which inhibition does the source give for `CCc1ccc(-c2cc3c(=O)n(CC(=O)NCCCN4CCN(Cc5ccccc5)CC4)nc(C)n3n2)cc1` here?
A: Its inhibition is 57.5% (active).

Q: Which inhibition does the source give for `O=S(=O)(N/N=C\c1cccn1-c1ccccc1)c1ccc2ccccc2c1` here?
A: The inhibition was -0.4% (inactive).

Q: With `O=C(CN1C(=O)/C(=C\c2ccc(C(F)(F)F)cc2)Sc2ccccc21)NCc1ccco1` as the molecule, how does the inhibition read?
A: Its inhibition is -0.7% (inactive).

Q: With `Cc1coc2c(O)cc3c(c12)OC1(N2CCCCC2)C(=O)NCCCC31` (stereo unspecified) as the molecule, how does the inhibition read?
A: Its inhibition is 68.1% (active).

Q: For `Cc1cc(NC(=O)CSc2ncc(C(F)(F)F)cc2Cl)no1`, which inhibition is on record?
A: The inhibition was 5.6% (inactive).

Q: Which inhibition does the source give for `COCCn1c(C)cc(C(=O)COC(=O)/C=C/c2cccc(OC)c2)c1C` here?
A: Its inhibition is -3.8% (inactive).

Q: Which inhibition does the source give for `CCOc1cc(/C=C(\C#N)c2nc(-c3cccs3)c(NC(C)=O)s2)ccc1O` here?
A: Its inhibition is 69.2% (active).

Q: Which inhibition does the source give for `CCNC(=O)COC(=O)CCNC(=O)c1cccc(C)c1` here?
A: Its inhibition is -0.6% (inactive).

Q: Which inhibition does the source give for `O=C(CNCc1ccc(Cl)cc1)Nc1cccc(C(=O)O)c1` here?
A: Its inhibition is 2.8% (inactive).

Q: With `CSc1nc2nc(-c3cccc(C(F)(F)F)c3)ccn2n1` as the molecule, how does the inhibition read?
A: Its inhibition is -1.7% (inactive).

Q: Which inhibition does the source give for `Cc1ccc(-n2nc(N)c3c(=O)oc(N(C)C)nc32)cc1` here?
A: The inhibition was -0.9% (inactive).
